The source made the active and inactive calls. No rule for the calls is given here.

This assay is described as follows: inhibition of Brca1/Bard1 split-luciferase complementation, confirmation, counter-screen for Mdm2/MdmX interaction inhibitor project, luminescence, single concentration (AID 504668). Conditions: Brca1/Bard1 bimolecular luciferase complementation counterscreen, at 8 µM, stronger effect = higher value.
For `Cc1ccc(N=Nc2ccc(O)c3ncccc23)cc1C`, the inhibition (usually the drop in the measured response relative to a control, in per cent) is 25.6% (active).

Turning to `COC1(OC)C(/C=C/c2ccc(C)cc2)C(C#N)(C#N)C1(OC)OC` (stereo not given), the inhibition is 35.3% (active).

Consider `CN1C(=O)/C(=C\c2cc(N=Nc3ccccc3)ccc2O)SC1=S`, for which the inhibition is 34.4% (active). Consider `Cc1ccc2nc(-c3ccccn3)c(Nc3ccccc3C)n2c1`, for which the inhibition was 35.8% (active). As for `O=Cc1[nH]c2ccccc2c1N(C(=O)CCl)c1ccc([N+](=O)[O-])cc1`, the inhibition is 25.5% (active). Regarding `O=C(CCCN1C(=O)/C(=C\c2cccc(Br)c2)SC1=S)Nc1cccnc1`, the inhibition was 24.4% (active). In the case of `CCOc1ccc(/C=C/C(O)=C2/C(=O)NC3(C)CC2c2ccccc2O3)cc1OC` (stereo not given), the inhibition was 23.4% (active).

`O=c1c2ccccc2nc(/C=C/c2cc(Br)ccc2O)n1CCCO`: the inhibition was 26.6% (active).

With `Cc1cc(C)cc(OCc2nc3ncc(Br)cc3[nH]2)c1`, the inhibition was 30.8% (active). Consider `O=C(Nc1ccc(Cl)c(Cl)c1)Nc1ccc(Br)cc1F`, for which the inhibition was 35.2% (active). The figure for `Cc1cc([N+](=O)[O-])cc(/C=N\NC(=O)C2COc3ccccc3O2)c1O` (stereo not given) is 27.6% (active); for `CCN1C(=O)C2(Nc3ccccc3-c3nc4ccccc4n32)c2cc(OC)ccc21` (stereo not given) it is 23.7% (active). The figure for `COc1ccc(-c2oc3ncnc(NCCCN(C)C)c3c2-c2ccc(OC)cc2)cc1` is 28.6% (active). With `CC(C)CC(=O)NC(c1cccs1)c1ccc2cccnc2c1O` (stereo not given), the inhibition was 25.3% (active).

Regarding `Cc1cccc(/C=N/NC(=O)Cc2ccc(Cl)cc2)c1O`, the inhibition is 29.9% (active).

As to `CCc1ccc(C(O)(CC(C)C)C(CN2CCOCC2)c2ccccc2)cc1` (stereo not given), the inhibition was 27.2% (active).

`Cc1ccc(/C=N/NC(=O)c2c(-c3ccccc3)noc2C)c(O)c1`: the inhibition was 31.1% (active). Then `COc1cccc(C(NC(C)=O)c2ccc3cccnc3c2O)c1` (stereo not given), with 29.3% (active); and `CC1=NNC(=O)/C1=C\c1cn(-c2ccccc2)nc1-c1cccs1`, with 25.7% (active); and `COc1ccc(-c2csc(NC(=S)NC(=O)c3ccco3)n2)cc1Br`, with 23.1% (active).

`COc1ccc(/C=C2\CCC/C(=C\C=N\N(C)C)C2=O)cc1`: the inhibition is 29.2% (active). Then `O=c1c2ccccc2nc(-c2ccc(Cl)c(Cl)c2)n1O`, with 26.8% (active); and `O=C(C[C@H]1C[C@H](C(=O)N2CCCCC2)[C@@]2(CCc3ccccc3)c3[nH]c4ccc(Cl)cc4c3CCN2C1=O)NCc1cccc(C(F)(F)F)c1`, with 34% (active).

`CC#CC[N+](C)(C)CCCCCCCCCCCC`: the inhibition was 29.6% (active). Turning to `O=C(Nc1ccc(Cl)c([N+](=O)[O-])c1)C(Sc1ccccc1)c1ccccc1` (stereo not given), the inhibition is 24.1% (active). With `COc1ccc2[nH]c(C(=O)N/N=C/c3ccc(O)cc3O)cc2c1`, the inhibition was 31.2% (active). In the case of `O=C(CCl)Nc1cn(-c2ccccc2)nc1-c1ccccc1`, the inhibition is 33.7% (active). In the case of `CCOc1ccc(-c2nnc(SCC(=O)Nc3ccc4c(c3)c3ccccc3n4CC)n2N)cc1`, the inhibition is 23.1% (active). Then `O=C(/C=C/c1c(F)cccc1Cl)c1ccc(O)cc1`, with 32.3% (active); and `Cc1nnsc1C(=O)N/N=C/c1ccc2ccccc2c1O`, with 30.1% (active). Regarding `C(=N\Nc1nc(-c2ccccn2)nc2ccccc12)/c1ccccc1`, the inhibition was 26.1% (active).

Consider `CC(C)Cn1c(=O)c(C(=O)Nc2ccccc2S(N)(=O)=O)c(O)c2ccccc21`, for which the inhibition was 26.4% (active).

Turning to `OC(c1cc(C(F)(F)F)nc2c(C(F)(F)F)cccc12)C1CCCCN1` (stereo not given), the inhibition was 35.8% (active). Regarding `COc1ccc(/C=C2/SC(=S)N(CCCC(=O)Nc3cccc(O)c3)C2=O)cc1`, the inhibition is 28.6% (active).

As to `COc1ccc(Nc2ccnc3ccccc23)cc1`, the inhibition was 33.7% (active). With `Cc1sc2ncn(CC(=O)NCCCC(=O)Nc3ccc(C(C)C)cc3)c(=O)c2c1C`, the inhibition was 29.2% (active).

With `COc1ccc(-c2oc3cc(OC)c(O)c(OC)c3c(=O)c2OC)cc1O`, the inhibition was 28.4% (active). The figure for `O=C(Nc1ccc(Cl)cc1)Nc1ccc(Cl)c(Cl)c1` is 26.8% (active); for `CCCNC(=O)c1ccc2c(=O)c(O)c(-c3cccc(Br)c3)[nH]c2c1` it is 31.4% (active). Then `COc1ccc(-n2c(C)c([N+](=O)[O-])c3ccc(O)c(CN4CCCCC4)c32)cc1`, with 28.9% (active).
